Measurements as given in PubChem BioAssay (Tox21).
Where “and” joins values, the source holds several entries; their conditions need not be identical. Identical values can stand only once. Inconclusive results are not listed. A structure can be active in one record and inactive in another. Calls of active or inactive are those of the source. Unless noted, calls come from the whole dose curve; as a rule, active = well fitted curve in the direction sought with a large enough effect in the repeat runs; inconclusive = weak or mixed curves; inactive = no such curve, though single readings can be large; an effect the other way counts as inactive or inconclusive.

Experiments:
[1] = A CellTox Green Cytotoxicity Assay to monitor cytotoxicity in HepG2 cells - 8 hour (AID 1224890); note: nearly all actives have a fitted effect of over 45% in size; note: potency is the fitted concentration of half-maximal effect
How it was run: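 First, HepG2 cells (600/well) mixed with reagent were plated; second, after 5 h at 37 C they received compounds via pintool; third, fluorescence was measured at 0 h through 40 h at 8 h intervals.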

[2] = qHTS assay to identify small molecule antagonists of the estrogen receptor alpha (ER-alpha) signaling pathway using the BG1 cell line in the presence of 0.1 nM 17-beta-estradiol - cell viability counter screen (AID 1259241); note: nearly all actives have a fitted effect of over 40% in size
How it was run: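 CellTiter-Fluor read (30 min, 37C) on ER-alpha/ERE-luc VM7Luc4E2 cells; 22 hr compound treatment; agonist 0.1 nM E2 final; same-well multiplex.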

[3] = qHTS assay to identify small molecule antagonists of the androgen receptor (AR) signaling pathway using the MDA cell line in the presence of 0.5 nM R1881 - cell viability counter screen (AID 1259242); note: nearly all actives have a fitted effect of over 45% in size
How it was run: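 qHTS format. MDA-kb2 (MMTV-luc, AR/GR responsive) + cpd + 0.5 nM R1881 final, 16 hr 37C/0% CO2 → CellTiter-Fluor 30 min → fluorescence intensity.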

[4] = target: Estrogen receptor (Homo sapiens) (UniProt P03372); assay: qHTS assay to identify small molecule antagonists of the estrogen receptor alpha (ER-alpha) signaling pathway using the BG1 cell line in the presence of 0.1 nM 17-beta-estradiol (AID 1259244); note: nearly all actives have a fitted effect of over 50% in size
Estrogen receptor (Homo sapiens), sequence (P03372 whole entry, looked up): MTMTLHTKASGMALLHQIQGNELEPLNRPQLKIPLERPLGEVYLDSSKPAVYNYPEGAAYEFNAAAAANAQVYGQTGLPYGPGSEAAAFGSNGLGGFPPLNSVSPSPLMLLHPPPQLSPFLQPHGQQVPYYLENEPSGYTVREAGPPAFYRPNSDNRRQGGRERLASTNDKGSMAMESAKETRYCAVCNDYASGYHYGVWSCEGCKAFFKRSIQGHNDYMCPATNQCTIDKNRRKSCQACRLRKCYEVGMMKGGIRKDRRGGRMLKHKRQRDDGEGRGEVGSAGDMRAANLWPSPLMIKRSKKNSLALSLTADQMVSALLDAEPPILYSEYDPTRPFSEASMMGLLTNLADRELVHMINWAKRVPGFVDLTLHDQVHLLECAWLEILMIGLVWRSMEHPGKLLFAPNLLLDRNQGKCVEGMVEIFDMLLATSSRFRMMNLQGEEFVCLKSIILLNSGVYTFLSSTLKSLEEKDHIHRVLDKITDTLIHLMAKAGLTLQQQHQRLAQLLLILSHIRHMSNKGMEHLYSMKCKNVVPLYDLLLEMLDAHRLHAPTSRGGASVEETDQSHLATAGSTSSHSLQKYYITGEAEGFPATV
How it was run: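 Reporter is a stably transfected luciferase under four estrogen responsive elements in VM7Luc4E2 cells expressing native full-length ER-alpha; inhibition of 0.1 nM (final) 17beta-estradiol-driven signal over 22 h is read by luminescence.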

[5] = qHTS assay to identify small molecule HDAC inhibitors (AID 1259364);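 note: wild-type HCT-116 cells with endogenous class I/II HDAC activity; top concentration of the series differs between compounds; nearly all actives have a fitted effect of over 45% in size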
How it was run: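 Quantitative high-throughput format: overnight-seeded HCT-116 cells got compounds for 2 hr at 37C; HDAC-Glo I/II reagent added, 30 min RT, luminescence measured.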

[6] = qHTS assay to identify small molecule HDAC inhibitors - cell viability counter screen (AID 1259365); note: series mostly up to about 92 µM; nearly all actives have a fitted effect of over 50% in size
How it was run: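 To flag cytotoxic hits, 1,500 wild-type HCT-116 cells per well, plated the day before, receive test compounds for 2hr at 37 C before CellTiter-Glo reagent and a luminescence read.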

[7] = qHTS assay to identify small molecule agonists of the sonic hedgehog signaling (Shh) pathway - cell viability counter screen (AID 1259366); note: nearly all actives have a fitted effect of over 50% in size
How it was run: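 Fluorescence from CellTiter-Fluor reports live cells in this counter screen. NIH/3T3-derived Gli1-Luc reporter cells receive test compounds for 24hr at 37C; reagent goes in at 23hr.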

[8] = qHTS assay to identify small molecule antagonists of the sonic hedgehog signaling (Shh) pathway - cell viability counter screen (AID 1259367); note: nearly all actives have a fitted effect of over 55% in size; note: potency is the fitted concentration of half-maximal effect
How it was run: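 Conditioned medium drove Shh signaling in 3T3 Gli1-Luc cells exposed to compounds at 37C and 5% CO2. Viability was determined from CellTiter-Fluor fluorescence, with reagent incubated 1 hr after 23 hr of treatment.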

[9] = qHTS assay to identify small molecule agonists of the androgen receptor (AR) signaling pathway in the presence of an antagonist - cell viability counter screen (AID 1259379);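 note: MDA-kb2 human breast cancer cells carrying an MMTV luciferase reporter; series mostly up to about 92 µM; nearly all actives have a fitted effect of over 25% in size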
How it was run: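 Nilutamide-containing (3.0uM final) MDA-kb2 cultures, 3,000 cells/well, were treated with compounds across 15 concentrations. After 16 hr at 37C with no CO2, cell viability was determined by CellTiter-Fluor fluorescence in the luciferase assay wells.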

[10] = target: Estrogen receptor (Homo sapiens) (UniProt P03372); assay: qHTS assay to identify small molecule agonists of the estrogen receptor alpha (ER-alpha) signaling pathway in the presence of an antagonist (AID 1259383; calls by dose curve; note: top concentration of the series differs between compounds; nearly all actives have a fitted effect of over 15% in size)
How it was run: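 Readout was ERE-driven luciferase luminescence in VM7Luc4E2 cells, which express full-length ER-alpha endogenously. Compounds were tested at 15 concentrations for 22hr alongside 10.0nM ICI-182,780 (final concentration).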

[11] = qHTS assay to identify small molecule agonists or antagonists of the thyroid stimulating hormone receptor (TSHR) signaling pathway - wild type cell line counter screen (AID 1259384; calls by dose curve)
How it was run: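 Wild-type HEK293 cells were plated 18 h at 37 C/5% CO2, pin-dosed with compound plus Ro20-1724 medium, held 30 min at room temperature, then given cAMP-d2 and anti-cAMP-cryptate; fluorescence was read after 1 h. Fifteen concentrations, triplicate.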

[12] = qHTS assay to identify small molecule agonists of the sonic hedgehog signaling (Shh) pathway (AID 1259368; calls by dose curve;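 note: NIH/3T3-derived 3T3Gli1-Luc cells carrying a stable Gli1-driven firefly luciferase reporter; series mostly up to about 92 µM; nearly all actives have a fitted effect of over 15% in size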)
How it was run: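 Quantitative high-throughput format using a Gli1-driven firefly luciferase reporter line derived from NIH/3T3 cells. After a 24 hr compound treatment at 37 C and 5% CO2, luminescence reported Gli1 response element activity.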

[13] = target: Estrogen receptor beta (Homo sapiens) (UniProt Q92731); assay: qHTS assay to identify small molecule agonists of the estrogen receptor beta (ER-beta) signaling pathway (AID 1259377; active = well fitted activation curve with a large enough effect in the signal ratio in the repeat runs, not every such curve was filed as active; the % refers to the signal ratio)
Estrogen receptor beta (Homo sapiens), sequence (Q92731 whole entry, looked up): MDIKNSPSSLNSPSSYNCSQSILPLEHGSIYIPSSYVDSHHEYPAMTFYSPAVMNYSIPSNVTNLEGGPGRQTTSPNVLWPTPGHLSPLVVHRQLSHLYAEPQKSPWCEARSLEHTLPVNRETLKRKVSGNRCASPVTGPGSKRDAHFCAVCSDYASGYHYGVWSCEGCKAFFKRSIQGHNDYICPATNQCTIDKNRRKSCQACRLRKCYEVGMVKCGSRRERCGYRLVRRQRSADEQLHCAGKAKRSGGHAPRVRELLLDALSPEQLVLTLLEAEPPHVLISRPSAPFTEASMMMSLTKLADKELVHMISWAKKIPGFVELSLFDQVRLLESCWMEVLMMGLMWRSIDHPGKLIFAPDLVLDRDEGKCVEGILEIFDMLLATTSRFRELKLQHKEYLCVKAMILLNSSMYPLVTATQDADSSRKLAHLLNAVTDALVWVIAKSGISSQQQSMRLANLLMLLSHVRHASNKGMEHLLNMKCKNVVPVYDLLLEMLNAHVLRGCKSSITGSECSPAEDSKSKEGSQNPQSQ
How it was run: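 Screening used GripTite ER-beta-UAS-bla cells held in 2% charcoal-stripped FBS medium. After overnight (16 hr) compound incubation at 37C, beta-lactamase activity was detected with a FRET substrate by fluorescence.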

[14] = target: Estrogen receptor beta (Homo sapiens) (UniProt Q92731); assay: qHTS assay to identify small molecule antagonists of the estrogen receptor beta (ER-beta) signaling pathway (AID 1259378; active = well fitted inhibition curve with a large enough effect in the signal ratio in the repeat runs, not every such curve was filed as active; the % refers to the signal ratio)
How it was run: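 ER-beta-UAS-bla HEK293T (GripTite) cells in 2% charcoal-stripped FBS medium were preincubated 6 hr at 37C, dosed with compound, then stimulated with 1 nM E2 (final) for 16 hr; beta-lactamase reporter read by B/G FRET fluorescence after 2 hr substrate loading.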

[15] = qHTS assay to identify small molecule agonists of the estrogen receptor beta (ER-beta) signaling pathway - cell viability counter screen (AID 1259380); note: nearly all actives have a fitted effect of over 30% in size
How it was run: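 Steps: plate ER-beta-UAS-bla HEK293T cells, rest 6 hr; add compounds in DMSO; incubate 16 hr at 37C, 5% CO2; add FRET substrate 2 hr; add CellTiter-Glo, wait 30 min at room temperature; read luminescence.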

[16] = qHTS assay to identify small molecule antagonists of the estrogen receptor beta (ER-beta) signaling pathway - cell viability counter screen (AID 1259382); note: series mostly up to about 92 µM; nearly all actives have a fitted effect of over 55% in size
How it was run: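 Viability is scored by CellTiter-Glo luminescence (30 min, room temperature) in ER-beta-UAS-bla HEK293T wells already read for reporter fluorescence. Compound exposure lasts 16 hr at 37C alongside 1nM 17-beta-estradiol in charcoal-stripped serum medium.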

[17] = qHTS assay to identify small molecule antagonists of the sonic hedgehog signaling (Shh) pathway (AID 1259369; calls by dose curve; note: nearly all actives have a fitted effect of over 45% in size)
How it was run: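 Stable Gli1-Luc reporter NIH/3T3 clone; quantitative HTS in stimulated mode with conditioned medium. Luminescence measured after 24hr compound treatment at 37 C.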
% is set by controls: 0 for no effect and ±100 for the full control effect.

CC(=O)c1ccccc1O
inactive: Potency [1] | outcome [2] | Potency [3] | outcome [4] | Potency [5] | outcome [6] | Potency [7] | Potency [8] | Potency [9] | Potency [10] | outcome [11]

O=c1n(CCO)c(=O)n(CCO)c(=O)n1CCO
inactive and 54.5 µM (active): Potency [8]
inactive and 38.9 µM (active): Potency [1]
inactive: outcome [2] | Potency [3] | outcome [4] | Potency [5] | outcome [6] | Potency [7] | outcome [12] | outcome [13] | outcome [14] | Potency [9] | Potency [15] | Potency [16] | Potency [10]

Cc1c(O)cccc1O
inactive: Potency [1] | outcome [2] | Potency [3] | outcome [4] | Potency [5] | outcome [6] | Potency [8] | outcome [12] | Potency [9] | Potency [15] | Potency [16] | Potency [10]

COC(=O)NN
inactive: Potency [1] | outcome [2] | Potency [3] | outcome [4] | Potency [5] | outcome [6] | Potency [7] | Potency [8] | outcome [12] | outcome [13] | outcome [14] | Potency [9] | Potency [15] | Potency [16] | Potency [10] | outcome [11]

O=C1CCCN1C1CCCCC1
inactive: Potency [1] | outcome [2] | Potency [3] | outcome [4] | Potency [5] | outcome [6] | Potency [7] | Potency [8] | Potency [9] | Potency [15] | Potency [16] | Potency [10] | outcome [11]

CCc1nccnc1CC
inactive: cytotoxicity increase [1] 4% [at 15.8 µM] | activity change, negative = cytotoxicity [2] -0.0848% [at 19 µM] | viability change, negative = cytotoxic [3] 6.4% [at 19 µM] | activity change, negative = inhibition [4] 2.66% [at 19 µM] | activity change, negative = inhibition [5] 0.718% [at 19 µM] | activity change, negative = cytotoxicity [6] 0.191% [at 19 µM] | viability change, negative = cytotoxic [7] 3.6% [at 19 µM] | Potency [8] | activity change [12] 0.457% [at 18.9 µM] | Potency [17] | activity change, negative = cytotoxicity [9] 1.15% [at 19 µM] | activity change, negative = cytotoxicity [15] 3.58% [at 19 µM] | activity change, negative = cytotoxicity [16] 15.2% [at 19 µM] | activation [10] -0.0927% [at 19 µM] | cAMP activity change [11] -3.22% [at 18.9 µM]

C=CCS(=O)(=O)O
inactive: Potency [1] | outcome [2] | Potency [3] | outcome [4] | Potency [5] | outcome [6] | Potency [7] | Potency [8] | outcome [12] | Potency [17] | Potency [9] | Potency [15] | Potency [16] | Potency [10] | outcome [11]

CCCCC/C=C\CCC=O
inactive: Potency [1] | outcome [2] | Potency [3] | outcome [4] | Potency [5] | outcome [6] | Potency [8] | outcome [12] | Potency [17] | Potency [9] | Potency [15] | Potency [16] | Potency [10] | outcome [11]

Cc1ccc(C#N)cc1
inactive: Potency [1] | outcome [2] | Potency [3] | outcome [4] | outcome [6] | Potency [7] | Potency [8] | outcome [12] | Potency [17] | outcome [13] | outcome [14] | Potency [9] | Potency [15] | Potency [16] | Potency [10] | outcome [11]
